Data reported in PubChem BioAssay AID1159580 (chemical genetic matrix, 2015).
Out of some 5,500 compounds screened, about 2,000 (36%) were called active. Roughly 18% stayed inconclusive and do not appear here. No stated cut-off is given here; in the data, active means normalized growth mostly below about 0.91 (no sharp cut-off); inconclusive means no clear call, values can overlap the other calls; inactive means mostly above about 0.92. The list shows a part of the results.

Assay: chemical genetic growth profiling, strain panel (AID 1159580);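 further: tested at 20 µM; growth read once vehicle control cultures reached saturation at 30 °C; 1 = growth at the plate median or of vehicle wells; lower values mean less growth of the strain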
Conditions: growth OD

Measured: normalized growth

CN(N=O)C(=O)N[C@@H]1[C@@H](O)[C@H](O)[C@@H](CO)O[C@@H]1O
inactive: S. cerevisiae deletion strains, locus YJL187C, strain SWE1 (second series), hits give low values 1.01 | S. cerevisiae deletion strains, locus YJR043C, strain POL32, hits give low values 1.01 | S. cerevisiae deletion strains, locus YJR066W, strain TOR1, hits give low values 0.99 | S. cerevisiae deletion strains, locus YKL009W, strain mrt4, hits give low values 1.05 | S. cerevisiae deletion strains, locus YKL068W, hits give low values 1 | S. cerevisiae deletion strains, locus YKL085W, strain MDH1 (second series), hits give low values 1.01 | S. cerevisiae deletion strains, locus YKL085W, strain MDH1, hits give low values 1.01 | S. cerevisiae deletion strains, locus YKL160W, strain elf1, hits give low values 1.02 | S. cerevisiae deletion strains, locus YKR001C, strain vps1, hits give low values 1 | S. cerevisiae deletion strains, locus YKR026C, strain gcn3, hits give low values 0.973 | S. cerevisiae deletion strains, locus YKR091W, strain srl3, hits give low values 0.988 | S. cerevisiae deletion strains, locus YLL001W, strain dnm1, hits give low values 0.987 | S. cerevisiae deletion strains, locus YLL026W, hits give low values 0.994 | S. cerevisiae deletion strains, locus YLL041C, strain sdh2, hits give low values 0.971 | S. cerevisiae deletion strains, locus YLR027C, strain aat2, hits give low values 1.01 | S. cerevisiae deletion strains, locus YLR039C, strain RIC1, hits give low values 1.03 | S. cerevisiae deletion strains, locus YLR058C, strain SHM2, hits give low values 1.01 | S. cerevisiae deletion strains, locus YLR102C, strain apc9, hits give low values 0.999 | S. cerevisiae deletion strains, locus YLR113W, strain HOG1, hits give low values 1.03 | S. cerevisiae deletion strains, locus YLR221C, strain rsa3, hits give low values 0.99 | S. cerevisiae deletion strains, locus YLR258W, strain gsy2, hits give low values 0.985 | S. cerevisiae deletion strains, locus YLR262C, strain YPT6 (second series), hits give low values 0.978 | S. cerevisiae deletion strains, locus YLR262C, strain YPT6, hits give low values 1.02 | S. cerevisiae deletion strains, locus YLR268W, strain sec22, hits give low values 0.999 | S. cerevisiae deletion strains, locus YLR320W, strain mms22, hits give low values 0.977 | S. cerevisiae deletion strains, locus YLR330W, strain CHS5, hits give low values 1.01 | S. cerevisiae deletion strains, locus YLR342W, strain FKS1 (second series), hits give low values 1.06 | S. cerevisiae deletion strains, locus YLR342W, strain FKS1, hits give low values 1.01 | S. cerevisiae deletion strains, locus YLR357W, strain rsc2, hits give low values 0.958 | S. cerevisiae deletion strains, locus YLR370C, strain arc18, hits give low values 0.999 | S. cerevisiae deletion strains, locus YLR371W, strain rom2, hits give low values 1.02 | S. cerevisiae deletion strains, locus YLR384C, strain iki3, hits give low values 0.986 | S. cerevisiae deletion strains, locus YLR418C, strain cdc73, hits give low values 0.994 | S. cerevisiae deletion strains, locus YML016C, strain PPZ1, hits give low values 1 | S. cerevisiae deletion strains, locus YML032C, strain rad52, hits give low values 1.02 | S. cerevisiae deletion strains, locus YML120C, strain ndi1, hits give low values 0.986 | S. cerevisiae deletion strains, locus YML124C, strain tub3, hits give low values 1 | S. cerevisiae deletion strains, locus YMR058W, strain fet3, hits give low values 1 | S. cerevisiae deletion strains, locus YMR078C, strain ctf18, hits give low values 1.01 | S. cerevisiae deletion strains, locus YMR125W, strain sto1, hits give low values 0.954 | S. cerevisiae deletion strains, locus YMR129W, hits give low values 1 | S. cerevisiae deletion strains, locus YMR205C, strain PFK2, hits give low values 0.98 | S. cerevisiae deletion strains, locus YMR223W, strain ubp8, hits give low values 1.04 | S. cerevisiae deletion strains, locus YMR231W, strain pep5, hits give low values 0.994 | S. cerevisiae deletion strains, locus YMR307W, strain GAS1, hits give low values 1.04 | S. cerevisiae deletion strains, locus YNL067W, strain RPL9B, hits give low values 1.03 | S. cerevisiae deletion strains, locus YNL071W, strain lat1, hits give low values 0.983 | S. cerevisiae deletion strains, locus YNL128W, strain TEP1, hits give low values 1.03 | S. cerevisiae deletion strains, locus YNL153C, strain GIM3, hits give low values 0.997 | S. cerevisiae deletion strains, locus YNL183C, strain NPR1, hits give low values 0.983 | S. cerevisiae deletion strains, locus YNL209W, strain ssb2, hits give low values 0.982 | S. cerevisiae deletion strains, locus YNL233W, strain BNI4, hits give low values 1.01 | S. cerevisiae deletion strains, locus YNL248C, strain rpa49, hits give low values 0.978 | S. cerevisiae deletion strains, locus YNL250W, strain rad50, hits give low values 1.03 | S. cerevisiae deletion strains, locus YNL271C, strain bni1, hits give low values 1 | S. cerevisiae deletion strains, locus YNL298W, strain CLA4, hits give low values 1.01 | S. cerevisiae deletion strains, locus YNL307C, strain MCK1, hits give low values 1.02 | S. cerevisiae deletion strains, locus YNL322C, strain KRE1 (second series), hits give low values 1.01 | S. cerevisiae deletion strains, locus YNR049C, strain mso1, hits give low values 0.983 | S. cerevisiae deletion strains, locus YNR052C, strain pop2, hits give low values 1.01 | S. cerevisiae deletion strains, locus YOL012C, strain htz1 0.87 | S. cerevisiae deletion strains, locus YOL147C, strain pex11, hits give low values 1.01 | S. cerevisiae deletion strains, locus YOR001W, strain rrp6, hits give low values 0.995 | S. cerevisiae deletion strains, locus YOR061W, strain CKA2, hits give low values 1.01 | S. cerevisiae deletion strains, locus YOR069W, strain VPS5, hits give low values 1.01 | S. cerevisiae deletion strains, locus YOR070C, strain gyp1, hits give low values 1.01 | S. cerevisiae deletion strains, locus YOR080W, strain dia2, hits give low values 0.996 | S. cerevisiae deletion strains, locus YOR083W, strain WHI5, hits give low values 0.986 | S. cerevisiae deletion strains, locus YOR106W, strain vam3, hits give low values 1.01 | S. cerevisiae deletion strains, locus YOR136W, strain idh2, hits give low values 1 | S. cerevisiae deletion strains, locus YOR144C, strain elg1, hits give low values 1.01 | S. cerevisiae deletion strains, locus YOR184W, strain ser1, hits give low values 1.01 | S. cerevisiae deletion strains, locus YOR231W, strain MKK1, hits give low values 1.02 | S. cerevisiae deletion strains, locus YOR265W, strain rbl2, hits give low values 1 | S. cerevisiae deletion strains, locus YOR270C, strain vph1, hits give low values 0.936 | S. cerevisiae deletion strains, locus YOR290C, strain snf2, hits give low values 1 | S. cerevisiae deletion strains, locus YOR316C, strain cot1, hits give low values 1 | S. cerevisiae deletion strains, locus YPL051W, strain arl3, hits give low values 1.02 | S. cerevisiae deletion strains, locus YPL078C, strain atp4, hits give low values 0.993 | S. cerevisiae deletion strains, locus YPL106C, strain sse1, hits give low values 1.02 | S. cerevisiae deletion strains, locus YPL240C, strain hsp82, hits give low values 0.983 | S. cerevisiae deletion strains, locus YPL256C, strain CLN2, hits give low values 1.06 | S. cerevisiae deletion strains, locus YPR119W, strain clb2, hits give low values 1 | S. cerevisiae deletion strains, locus YPR141C, strain kar3, hits give low values 0.996 | S. cerevisiae deletion strains, locus YPR163C, strain tif3, hits give low values 1 | S. cerevisiae deletion strains, locus YPR167C, strain met16, hits give low values 1.01 | S. cerevisiae deletion strains, strain wtn01, hits give low values 1 | S. cerevisiae strains, strain wild type, hits give low values 1.01
